# Measured values taken from publication PMC4336329 (PLoS ONE, 2015).
# The whole screen tested about 310,000 compounds, of which about 14,000 (4.5%) showed an effect of 50% or more. The effect is printed as a negative number. The sample holds strong results, similar compounds and a random draw of the others, so the mix is not that of the screen.
# Target: human ether-à-go-go-related gene (hERG) potassium channel (human, UniProt Q12809)
# Experiment: primary screen, population patch clamp on CHO cells stably expressing hERG; higher = less effect of the substance
# 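Note: peak tail current of the secondary pulse compared with the same well before compound.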
# human ether-à-go-go-related gene (hERG) potassium channel, sequence (Q12809 whole entry, looked up): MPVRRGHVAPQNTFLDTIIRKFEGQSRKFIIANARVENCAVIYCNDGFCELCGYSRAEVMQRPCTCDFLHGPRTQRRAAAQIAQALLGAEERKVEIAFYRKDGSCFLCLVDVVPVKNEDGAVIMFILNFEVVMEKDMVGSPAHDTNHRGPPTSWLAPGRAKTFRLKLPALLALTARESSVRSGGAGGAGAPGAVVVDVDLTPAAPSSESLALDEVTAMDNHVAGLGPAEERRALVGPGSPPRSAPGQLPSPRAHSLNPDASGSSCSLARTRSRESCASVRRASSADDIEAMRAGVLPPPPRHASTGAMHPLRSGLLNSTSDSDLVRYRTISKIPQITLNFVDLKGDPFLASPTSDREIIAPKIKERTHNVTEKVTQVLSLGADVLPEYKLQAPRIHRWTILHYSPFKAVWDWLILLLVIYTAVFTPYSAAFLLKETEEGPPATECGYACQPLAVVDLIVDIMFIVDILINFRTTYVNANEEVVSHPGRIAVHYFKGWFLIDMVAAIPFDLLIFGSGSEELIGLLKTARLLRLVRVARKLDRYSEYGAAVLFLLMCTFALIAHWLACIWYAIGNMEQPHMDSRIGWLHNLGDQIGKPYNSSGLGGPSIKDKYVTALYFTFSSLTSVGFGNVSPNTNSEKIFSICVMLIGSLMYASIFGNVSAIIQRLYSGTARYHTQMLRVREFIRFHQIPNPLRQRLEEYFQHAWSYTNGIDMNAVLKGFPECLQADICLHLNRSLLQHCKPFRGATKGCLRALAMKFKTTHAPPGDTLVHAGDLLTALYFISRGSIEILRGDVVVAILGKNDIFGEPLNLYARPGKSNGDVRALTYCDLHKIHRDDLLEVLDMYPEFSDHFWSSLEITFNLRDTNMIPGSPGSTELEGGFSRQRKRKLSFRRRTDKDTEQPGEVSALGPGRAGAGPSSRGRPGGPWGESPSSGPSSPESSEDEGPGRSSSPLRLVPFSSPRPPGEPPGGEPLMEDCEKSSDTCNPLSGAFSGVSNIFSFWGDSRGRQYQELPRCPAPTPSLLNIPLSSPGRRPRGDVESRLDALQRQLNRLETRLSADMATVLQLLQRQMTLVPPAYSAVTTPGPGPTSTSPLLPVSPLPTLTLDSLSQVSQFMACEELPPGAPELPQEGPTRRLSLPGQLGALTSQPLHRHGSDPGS
row,SMILES,"hERG current change (%, negative = inhibition) at 10uM [%]"
1,COc1cc(N)ccc1NC(=O)c1cc2ccccc2o1,13.1
2,Oc1cccc(Nc2ncnc3ccccc23)c1,3.18
3,COCC(C)NCc1ccc(C)cc1C (stereo not drawn),-14.3
4,CC(=O)c1cccc(N(CC(=O)Nc2ccc(S(=O)(=O)N3CCOCC3)cc2)S(C)(=O)=O)c1,8.48
5,CCOC(=O)CN(C)Cc1cn[nH]c1-c1ccc2cc(OC)ccc2c1,-5.34
6,CC(c1ccco1)N(C(=O)COc1ccc(Cl)cc1)c1ccccn1 (stereo not drawn),-12.7
7,O=C(Nc1nc2ccc(S(=O)(=O)N3CCCC3)cc2s1)c1ccco1,11.5
8,CCCCNC(=S)N(C)/N=C/c1ccccc1F,2.14
9,CCCCn1nc(C(=O)Nc2c(C)n(C)n(-c3ccccc3)c2=O)c2ccccc2c1=O,-17.9
10,O=C(c1ccco1)N1CCN(C(=O)c2ccc(CS(=O)c3ccc(F)cc3)o2)CC1 (stereo not drawn),11.8
11,Cc1cc(NCCCN2CCOCC2)n2c(nc3ccccc32)c1C#N,-23.3
12,O=C(/C=C/c1cccs1)NC(=S)Nc1ccc(C(=O)O)cc1,6.78
13,Cn1cc(S(=O)(=O)N2CCOCC2)cc1C(=O)Nc1cccc(Cl)c1,-10.4
14,CNC(=O)c1ccccc1Nc1ccc(SC(F)F)cc1,-1.62
15,Cc1csc(SCCN2C(=O)c3ccccc3C2=O)n1,2.6
16,CN(C)C(=O)CSc1nc(-c2ccccc2)nc2c1CCCC2,-5.09
17,Cc1ccc(NC(=O)c2ccc(Cl)c(S(=O)(=O)N3CCCC3)c2)nc1,-8.97
18,O=C(CN1CCN(c2ccccn2)CC1)Nc1ccccc1F,1.45
19,Cc1ccn2cc(CCNS(=O)(=O)c3ccc([N+](=O)[O-])cc3)nc2c1,-69.7
20,COCCCNCCCCSc1ccc(Cl)cc1,-37.9
21,CC(=O)Oc1ccc2c(C)c(CC(=O)N3CCN(C(=O)C4COc5ccccc5O4)CC3)c(=O)oc2c1C (stereo not drawn),-69.6
22,CC(/C=N/n1cnnc1)=C\c1ccco1,-16.9
23,Cc1cccc(C(=O)Nc2ccc(C(=O)Nc3ccc(O)cc3)cc2)c1,12.5

row,SMILES,"hERG current change (%, negative = inhibition) at 10uM [%]"
1,COc1ccccc1Nc1nc(NCCO)nc(N)c1[N+](=O)[O-],2.88
2,N#Cc1nc(COc2ccccc2)oc1NCCN1CCOCC1,-11.3
3,O=C(NCCCCNC(=O)c1ccccc1F)c1ccccc1F,14.8
4,CCN(CC)CCN1C(=O)Cn2c(C)c(C)c3cccc1c32.O=C(O)C(O)C(O)C(=O)O,-65.1
5,CCN1CCN(CCOc2cccc(Cl)c2Cl)CC1.O=C(O)C(=O)O,-3.27
6,Cc1ccc(NC(=O)CC2C(=O)NCCN2C(=O)c2ccc(F)cc2)cc1 (stereo not drawn),-26.3
7,O=C1CCCC2=C1C(c1ccccc1)C1C(=O)c3ccccc3C1=N2 (stereo not drawn),6.16
8,CCCNC(=O)c1ccc(N2CC3CC(C2)c2cccc(=O)n2C3)c(NC(=O)Nc2ccc(CC)cc2)c1 (stereo not drawn),-78.7
9,O=C(O)C(=O)O.O=C(c1cccs1)N1CCN(C2CCCCC2)CC1,-32.4
10,CCOC(=O)c1ccc(NC(=O)c2ccc(C)c(S(=O)(=O)N3CCOCC3)c2)cc1,-33.4
11,c1ccc2c(c1)CCN(c1nc(CN3CCOCC3)nc3sc4c(c13)CCCC4)C2,-60.2
12,Cc1cccc(Nc2nnc(SCC(=O)Nc3cccc(S(=O)(=O)N4CCCCC4)c3)s2)c1,3.37
13,CCC(C#CCN1CCCCC1)(CC)OCCC#N,2.57
14,Cc1cccc2cc3ccccc3nc12,4.66
15,O=C(NCc1ccc(Cl)cc1)C1=Cc2cc(Cl)ccc2OC1,-10.2
16,Cc1ccc(S(=O)(=O)N(Cc2ccc(Cl)cc2)c2ccccc2C(=O)NCc2cccnc2)cc1,-52
17,CCc1ccc(N(CC(=O)NC(C)(C)C)C(=O)CNC(=O)c2cccs2)cc1,15.5
18,O=C(Nc1ccc(F)cc1F)N1CCN(CCc2ccccc2)CC1,-15.6
19,CCOC(=O)C1CCN(S(=O)(=O)c2ccc3oc(=O)ccc3c2)CC1,-77
20,CCCN(CC(=O)Nc1ccccc1C)C(=O)Cc1c(C)nc2ccccc2c1C,-77.4
21,COc1ccc(C2/C=C\CN(C(=O)C3CCCCC3)CC(=O)N2Cc2ccc(F)cc2)cc1 (stereo not drawn),-10.1
22,Cc1cc([N+](=O)[O-])cc(C)c1OCC(=O)N/N=C/c1ccc(OC(=O)c2ccccc2Br)cc1,4.23
23,COc1cccc(C(=O)Nc2sc(C(C)C)cc2C(N)=O)c1OC,-50.5

row,SMILES,"hERG current change (%, negative = inhibition) at 10uM [%]"
1,CCN(CC)CCn1c2ccc(Cl)cc2c2nc(C)sc21.Cl,-68.2
2,CCn1c(/C=C/c2cc[n+](C)cc2)nc2ccccc21.[I-],15
3,CC(=O)N1CCCN(Cc2cn(-c3cccc(C)c3)nc2-c2cccc(F)c2)CC1,-16.9
4,Cc1ccc(NC(=O)Cn2nnc3ccccc32)cc1,12.1
5,Cc1cccc(NC(=S)NC2CC3CCC(C2)N3Cc2ccco2)c1 (stereo not drawn),-43.5
6,N#CCN1CCN(CC(=O)Nc2ccc(OCc3ccccc3)cc2)CC1,-4.27
7,CC(=O)Nc1ccc(NC(=O)C(C)Sc2nnc(C3CC3)n2-c2ccccc2)cc1 (stereo not drawn),8.37
8,CCN(CC)CCCNC(=O)c1c(O)c2ccccc2n(Cc2ccccc2)c1=O.Cl,-63.8
9,CC(CCc1ccccc1)NC(=O)CN1CCN(Cc2ccc(Cl)cc2)C1=O (stereo not drawn),-53.2
10,CCOc1ccccc1N1CCN(C(=O)c2csc(C)c2CC)CC1,-8.41
11,N#Cc1nc(-c2ccccc2Cl)oc1NCc1ccco1,-8.28
12,O=C(Nc1ccc(Cl)cc1)N1CCN(c2ncccn2)CC1,-13.2
13,CCn1cc(C(=O)OC)c(=O)c2cc(S(=O)(=O)N(C)C3CCCCC3)ccc21,-28.4
14,O=C(/C=C/c1ccccc1Cl)Nc1ccncc1,-3.65
15,CCCC1S/C(=N/N=C/c2ccc(C)cc2)N(Cc2ccc(OC)cc2)C1=O (stereo not drawn),9.81
16,COc1cccc2cc(C(=O)NCc3ccc(Cl)cc3)c(=O)oc12,14.4
17,Cc1ccc(S(=O)(=O)Nc2cc(C(=O)Nc3cc(C)cc(C)c3)ccc2Cl)cc1,-5.44
18,CCOC(=O)C1CCCN(Cc2ccc(-c3ccccc3)cc2)C1 (stereo not drawn),-10.5
19,CC(C)Cn1c(N)c(C(=O)COC(=O)CCc2nc3ccccc3c(=O)[nH]2)c(=O)n(C)c1=O,-36
20,COc1ccc(CNC(=O)C2CCCN(S(=O)(=O)c3ccc4c(c3)CCCN4C(C)=O)C2)cc1 (stereo not drawn),4.76
21,O=C(CSc1nnc(-c2cccnc2)o1)NNC(=O)c1ccc(Br)cc1,2.19
22,CCCCn1c(SCC(=O)Nc2nnc(C)s2)nc2c1c(=O)n(C)c(=O)n2C,-12.4
23,O=C(CC(Cc1ccccc1)C(=O)O)Nc1ccc(F)cc1 (stereo not drawn),10.4

row,SMILES,"hERG current change (%, negative = inhibition) at 10uM [%]"
1,CC1=C(C(=O)Nc2ccccc2)C(c2ccc(C)o2)n2c(s/c(=C/c3ccccc3)c2=O)=N1 (stereo not drawn),18.1
2,CCOC(=O)C1(Cc2ccccc2)CCN(Cc2cccc3c2OCO3)CC1,-36.7
3,COc1ccc(OC)c(C2=NOC(C(=O)Nc3cccnc3)C2)c1 (stereo not drawn),-9.42
4,CN(C)CCn1c2c(c(SCC(=O)Nc3ccc4c(c3)OCCO4)nc1=O)CCC2,-16.1
5,Cc1cc(=O)oc2cc(OCC(=O)N3CCN(C(=O)c4ccco4)CC3)ccc12.Cl,-32.6
6,O=C(CN1C(=O)C(=O)N(C2CCCC2)C1=O)NCCc1ccc(Cl)cc1Cl,10.4
7,COc1ccc(NC(=O)CSc2nc3ccccc3c(=O)n2CCNC(C)=O)cc1,-73.6
8,CN1CCC(N(C)C(=S)Nc2ccc(SC(F)F)cc2)CC1,-56.6
9,O=C(O)C(=O)O.c1ccc(COc2ccc(OCCN3CCCC3)cc2)cc1,-60.3
10,O=C(OCn1nnc2ccccc2c1=O)c1cc(-c2ccccc2)nc2ccccc12,6.74
11,Cc1cccc(N2CCN(CC(O)COc3ccc(Cl)cc3)CC2)c1 (stereo not drawn),-41.3
12,O=C(NCc1cccnc1)c1ccc(=O)oc1,-8.85
13,CCCC(c1nnnn1Cc1ccc(F)cc1)N1CCN(C2CCCCC2)CC1.Cl (stereo not drawn),-62.4
14,O=C(C(=O)N1CCN(c2ccccc2)CC1)c1c[nH]c2ccccc12,4.09
15,CCOC(=O)C1(Cc2ccc(Cl)cc2)CCN(C(=O)c2cscn2)CC1,-37.4
16,O=C(CN1CCCCC1)N1N=C(c2cccs2)CC1c1cccs1 (stereo not drawn),-58.7
17,COc1cc(-c2noc(C)c2-c2ccc3[nH]ccc3c2)cc(OC)c1OC,8.02
18,CS(=O)(=O)c1ccc(Cl)c(NC(=O)COC(=O)c2cccc(S(=O)(=O)N3CCCCC3)c2)c1,-30.9
19,Cn1cc(CN2CCC(C(=O)Nc3ccc(Oc4ccccc4F)cc3)CC2)cn1,-65.6
20,O=C(COc1ccccc1)OCc1cc(-c2ccco2)on1,5.99
21,CC1CCC(N2CCN(c3ccc([N+](=O)[O-])cc3)CC2)CC1 (stereo not drawn),-74.8
